Assay outcomes deposited in PubChem BioAssay by National Center for Advancing Translational Sciences (NCATS).
KB-3-1 cytotox: kills parental KB-3-1 adenocarcinoma cells; KB-3-1 viability, CellTiter-Glo ATP luminescence, 72 h; Potency, µM (highest dose often 46.1 µM), actives largely listed as cytotoxic; 400,000 tested, 1.4% active; also: % is scaled to controls: 0 for no effect and ±100 for the full control effect; nearly all actives have a fitted effect of over 60% in size
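KB-3-1 parental drug-naive adenocarcinoma cells in DMEM/10% FBS, incubated 72 h at 37 C with pin-transferred compounds across a concentration series. Viability by CellTiter-Glo luminescence; concentration-response curves fitted after normalization.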
MCF10A rerep: induces DNA re-replication in MCF 10a normal breast cells. AID 624296. 350,000 tested, 2.9% active. Potency, µM (top dose mostly 46.1 µM), inactives show top-dose activity, positive = re-replication, most hits filed as activators. MCF 10A DNA re-replication, Hoechst nuclear intensity, 48 h; also: % of control where 0% means no effect; nearly all actives have a fitted effect of over 50% in size
SW480 rerep: DNA re-replication induction in SW480 cells; SW480 DNA re-replication, Hoechst DNA content imaging, 48 h; Potency, µM (series often up to 46.1 µM), inactives show top-dose re-replication activation, actives largely listed as activators; 340,000 tested, 1.8% active; also: % of control where 0% means no effect; nearly all actives have a fitted effect of over 55% in size
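Cells (250 per well) received 23 nL compound or DMSO by pin tool and were kept 48 hr at 37 C, 5% CO2. Nuclei were then stained with Hoechst for 40 min and scanned for DNA content.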
KB-V1 cytotox: kills drug-selected multidrug resistant KB-V1 cells | Potency, µM (titrated, usually from 46.1 µM), usual class: cytotoxic | KB-V1 MDR cells viability, CellTiter-Glo, 72 h | 400,000 tested, 3.4% active; also: % is scaled to controls: 0 for no effect and ±100 for the full control effect; nearly all actives have a fitted effect of over 60% in size
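Potencies derive from concentration-effect curves fitted to normalized luminescence (CellTiter-Glo) of KB-V1 cells treated for 72 h at 37 degrees C in phenol-red-free DMEM containing 10% FBS.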
ELG1 repair inh: inhibitors of ELG1-dependent DNA repair in HEK293T cells | HEK293T ELG1-luciferase reporter, luminescence, 16 h; DNA damage induced by 5-fluorouridine | Potency, µM (highest dose often 46.1 µM), inactives show at the top dose activity change, negative = inhibition, actives largely listed as inhibitors | 330,000 tested, 2.3% active | AID 504467; also: % is scaled to controls: 0 for no effect and ±100 for the full control effect; nearly all actives have a fitted effect of over 55% in size
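Quantitative HTS, concentration-response format. 2,000 cells/well co-treated with 5-fluorouridine and compound, 16 hr in 5% CO2 at 37 °C; ONE-Glo luminescence read after 30 min.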
* = called active by the depositor; [ ] = another dose, or the depositor's remark. Compounds with a hit are over-represented: about 8.1% of the library has one in this group of screens. Calls follow the shape of the dose curve; as a rule, active = well fitted curve in the direction sought with a large enough effect; inconclusive = small, poorly fitted or top-dose-only effect, or another doubt; inactive = no such curve, though single readings can be large; an effect the other way counts as inactive or inconclusive. Potency is read from the fitted curve at half-maximal effect.

What do the screens show for `O=C(Cc1csc(N2CCOCC2)n1)N/N=C/c1ccc(O)c(O)c1O`?
KB-3-1 cytotox: inconclusive; MCF10A rerep: -1%; SW480 rerep: -9%; KB-V1 cytotox: inactive; ELG1 repair inh: 13µM*

How did O=C(O)c1ccc(-n2ncc3c2/C(=C/c2cccc([N+](=O)[O-])c2)CC3)cc1 do in these assays?
KB-3-1 cytotox: inactive; MCF10A rerep: 3%; SW480 rerep: -2%; KB-V1 cytotox: inactive; ELG1 repair inh: inconclusive

How did O=C(Nc1ccccc1)c1nnsc1S(=O)c1ccc(Cl)cc1 (centres undefined) do in these assays?
KB-3-1 cytotox: inconclusive; MCF10A rerep: inconclusive; SW480 rerep: 23µM*; KB-V1 cytotox: inactive; ELG1 repair inh: 18%

What do the screens show for `COc1ccccc1NC(=O)C1CCCN(c2nc(C)cc(C)n2)C1` (centres undefined)?
KB-3-1 cytotox: inactive; MCF10A rerep: 7%; SW480 rerep: -6%; KB-V1 cytotox: inconclusive; ELG1 repair inh: inconclusive

Results for CNC(=S)Nn1cnc2ccccc21 ?
KB-3-1 cytotox: inactive; MCF10A rerep: 2%; SW480 rerep: -8%; KB-V1 cytotox: inactive; ELG1 repair inh: 3%

What do the screens show for `CCc1c(C(C)=O)oc2ccc3c(C)cc(=O)oc3c12`?
KB-3-1 cytotox: inactive; MCF10A rerep: -6%; SW480 rerep: -18%; KB-V1 cytotox: inactive; ELG1 repair inh: -4%

How did CCN(CC(=O)Nc1c(F)cccc1F)C(=O)CCc1nc2ccccc2c(=O)[nH]1 do in these assays?
KB-3-1 cytotox: inactive; MCF10A rerep: -15%; SW480 rerep: 29µM*; KB-V1 cytotox: inactive; ELG1 repair inh: 21%

Results for COc1cccc2c1C(=O)c1c(O)c3c(c(O)c1C2=O)CC(O)(C(=O)CO)CC3OC1CC(N(C)C)C(O)C(C)O1 (centres undefined) ?
KB-3-1 cytotox: inconclusive; MCF10A rerep: 1%; SW480 rerep: -9%; KB-V1 cytotox: 13µM*

What do the screens show for `Cc1ccc(C(=O)NN(C)c2nc3ccccc3nc2C(F)(F)F)cc1`?
KB-3-1 cytotox: 5.8µM*; MCF10A rerep: 4.6µM*; SW480 rerep: 13µM*; KB-V1 cytotox: inconclusive; ELG1 repair inh: -13%

What do the screens show for `CCOC(=O)c1c(NC(=O)c2cccnc2)sc(C)c1C`?
KB-3-1 cytotox: inactive; MCF10A rerep: 5%; SW480 rerep: 1%; KB-V1 cytotox: inactive; ELG1 repair inh: -17%

Results for O=C(Nc1ccc(F)cc1)NC1(C(=O)NCc2ccc3c(c2)OCO3)CCCCC1 ?
KB-3-1 cytotox: inactive; MCF10A rerep: inconclusive; SW480 rerep: 0%; KB-V1 cytotox: 16µM*; ELG1 repair inh: -27%

Results for Cc1nc2ccc(Cl)cc2c(-c2ccccc2)c1C(=O)N(C)C ?
KB-3-1 cytotox: inactive; MCF10A rerep: 4%; SW480 rerep: -8%; KB-V1 cytotox: inactive; ELG1 repair inh: -11%

What do the screens show for `COc1cccc(/C=N/NC(=O)c2nnn(-c3nonc3N)c2C(C)C)c1OCc1ccc(F)cc1`?
KB-3-1 cytotox: inactive; MCF10A rerep: 21µM*; SW480 rerep: inconclusive; KB-V1 cytotox: inactive; ELG1 repair inh: inconclusive

How did CCOc1ccc(C(C)NC(=O)c2ccccc2F)cc1 (centres undefined) do in these assays?
KB-3-1 cytotox: inactive; MCF10A rerep: 1%; SW480 rerep: -97%; KB-V1 cytotox: 16µM*; ELG1 repair inh: 5%

Results for COc1ccccc1CNC(=O)c1ccc2c(c1)nnn2C1CCCC1 ?
KB-3-1 cytotox: inactive; KB-V1 cytotox: inactive

What do the screens show for `Cc1ccc(NC(=S)N=Nc2c(O)n(C)c3ccc(S(=O)(=O)N4CCOCC4)cc23)cc1C`?
KB-3-1 cytotox: inconclusive; MCF10A rerep: inconclusive; SW480 rerep: 5%; KB-V1 cytotox: inactive; ELG1 repair inh: 11%

How did CC(=O)Nc1ccc(-c2ccnc3c2CC(C)(C(=O)Nc2ccc4c(c2)OCO4)O3)cc1 (centres undefined) do in these assays?
KB-3-1 cytotox: 18µM*; KB-V1 cytotox: inactive

What do the screens show for `COC(=O)CCCNC(=O)c1ccc2oc(CCCc3ccccc3)nc2c1`?
KB-3-1 cytotox: inactive; MCF10A rerep: 6%; SW480 rerep: -3%; KB-V1 cytotox: inconclusive; ELG1 repair inh: inconclusive

Results for FC(F)Sc1ccc(NC(=S)NC(c2ccccc2)c2ccccc2)cc1 ?
KB-3-1 cytotox: inconclusive; MCF10A rerep: 3.7µM*; SW480 rerep: inconclusive; KB-V1 cytotox: inconclusive; ELG1 repair inh: -8%

How did C=CCc1c(C)nc(-c2ccccc2)nc1N/N=C(\C)c1ccc(N)cc1 do in these assays?
KB-3-1 cytotox: inconclusive; MCF10A rerep: -21%; SW480 rerep: 3%; KB-V1 cytotox: 23µM*; ELG1 repair inh: -5%

Results for CCC(=O)N1CCN(c2ccc(NC(=S)NC(=O)c3ccc(OC)c([N+](=O)[O-])c3)cc2)CC1 ?
KB-3-1 cytotox: inactive; MCF10A rerep: -1%[9.22 µM]; SW480 rerep: 6%; KB-V1 cytotox: inactive; ELG1 repair inh: inconclusive

Results for CCOc1ccc(Br)cc1S(=O)(=O)NC1CC(C)(C)NC(C)(C)C1 ?
KB-3-1 cytotox: inactive; MCF10A rerep: 13%; SW480 rerep: 0.52µM*; KB-V1 cytotox: inactive; ELG1 repair inh: 7%

What do the screens show for `CC1(C)CC(NC(=O)c2sc3cc(Cl)ccc3c2Cl)CC(C)(C)N1`?
KB-3-1 cytotox: inconclusive; MCF10A rerep: -26%; SW480 rerep: inconclusive; KB-V1 cytotox: 18µM*; ELG1 repair inh: 9%

Results for Cc1oc2cc(OC(=O)c3ccco3)ccc2c(=O)c1-c1nc2ccccc2n1C ?
KB-3-1 cytotox: inactive; MCF10A rerep: inconclusive; SW480 rerep: -10%; KB-V1 cytotox: inactive; ELG1 repair inh: 10%

How did O=C(NCc1ccc(C(F)(F)F)cc1)c1cccc2c(-c3cccnc3)coc12 do in these assays?
KB-3-1 cytotox: inactive; KB-V1 cytotox: inactive

How did CCOC(=O)c1[nH]c(C)c(C(=O)N(C)Cc2ccccc2)c1C do in these assays?
KB-3-1 cytotox: inactive; MCF10A rerep: 0%; SW480 rerep: -4%; KB-V1 cytotox: 16µM*; ELG1 repair inh: 12%

Results for Cc1ccc(NC(=O)c2ccccc2NS(=O)(=O)c2ccc(Cl)s2)cc1S(=O)(=O)N1CCOCC1 ?
KB-3-1 cytotox: inactive; MCF10A rerep: 7.3µM*; SW480 rerep: 2%; KB-V1 cytotox: 21µM*; ELG1 repair inh: 23µM*

How did Cc1cc(Nc2ccc([N+](=O)[O-])cc2)c2ccccc2n1 do in these assays?
KB-3-1 cytotox: inactive; MCF10A rerep: 2.6µM*; SW480 rerep: 71%; KB-V1 cytotox: inactive; ELG1 repair inh: 7%

What do the screens show for `Cc1cc(C)n(-c2ccc(Cl)c(C(=O)NCc3ccccc3)n2)n1`?
KB-3-1 cytotox: inactive; MCF10A rerep: -9%; SW480 rerep: 0%; KB-V1 cytotox: 12µM*; ELG1 repair inh: inconclusive
